The values below come from the supplement of paper PMC7411054.

Holding throughout (assay): lowest phenotypically active concentration; higher = less potent
Common to all, as to settings: treatment time: 24 h

Assay [1] has as its system A549-CANX-COX4. A digest of the protocol:
(§1)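 Phenotypic activity depended on meeting both a deviation and a reproducibility criterion. The fifteen gene-edited A549, HepG2 and WPMY1 reporter lines were treated at 0.3, 1, 3 or 9 µM for 24 h, four wells each, then imaged live with features normalised to solvent control wells. Deviation required ≥3 of 4 wells past the 95th percentile of control Euclidean distances, and reproducibility a median replicate Pearson correlation above the 95th percentile of non-replicates.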

In assay [2] the test system is A549-TUBA1B-RELA. A digest of the protocol:
as §1

Assay [3] concerns HepG2-ACTB-RAB5A. Put shortly: as §1
For assay [4], the system named is HepG2-CANX-COX4. Put shortly:
as §1

For assay [5], the system named is HepG2-TP53BP1-CLTA. Put shortly: as §1
In assay [6] the test system is WPMY1-ACTB-RAB5A. Put shortly: as §1
For assay [7], the system named is WPMY1-CANX-COX4. A digest of the protocol:
as §1

The test system of assay [8] is WPMY1-GM130-SQSTM1. A digest of the protocol:
as §1

For assay [9], the system named is WPMY1-TP53BP1-CLTA. A digest of the protocol: as §1
In assay [10] the test system is WPMY1-TUBA1B-RELA. A digest of the protocol:
as §1

The structures appear in SMILES notation. Some results are limits rather than exact numbers.

With `Cc1cc2c(C(C)C)c(O)c(O)c(C=O)c2c(O)c1-c1c(C)cc2c(C(C)C)c(O)c(O)c(C=O)c2c1O` [gossypol], the “lowest phenotypically active concentration” value in assay [1], in assay [2], in [3], in assay [4], in assay [5] and in assay [6] was 9 µM each time. Also, the “lowest phenotypically active concentration” value in [7] was determined as 9 µM; in assay [8], 9 µM; in assay [9] it was 3 µM; in assay [10], 9 µM.
Regarding `C=C1[C@@H](O)C2C=CC[C@H](C)C(=O)[C@](C)(O)C=C[C@@H](OC(C)=O)[C@]23C(=O)N[C@H](Cc2ccccc2)[C@@H]3[C@@H]1C` (some centres undefined) [Cytochalasin D], the “lowest phenotypically active concentration” value in assay [1], in assay [2], in [3], in assay [4], in assay [5] and in [6] was not above 0.3 µM in each case. For the same molecule, the “lowest phenotypically active concentration” value in assay [7], in [8], in assay [9] and in [10] was not above 0.3 µM in each case.
Take `Cc1sc2c(c1C)C(c1ccc(Cl)cc1)=N[C@@H](CC(=O)OC(C)(C)C)c1nnc(C)n1-2`: the “lowest phenotypically active concentration” value in [1], in assay [2], in assay [3], in [4], in assay [5] and in [6] was not above 0.3 µM throughout. The “lowest phenotypically active concentration” value in assay [7] is not above 0.3 µM; in assay [8] it was not above 0.3 µM; in assay [9] it was not above 0.3 µM; in [10], 1 µM.
For the molecule `N#CC(C#N)=NNc1ccc(OC(F)(F)F)cc1`, the “lowest phenotypically active concentration” value in [1] worked out at 9 µM; in assay [2], 3 µM; in [3], 9 µM; in assay [4], 9 µM; in [5] it was 9 µM; in assay [6], 3 µM. The “lowest phenotypically active concentration” value worked out at 3 µM in assay [7], 9 µM in [8], 3 µM in assay [9] and 9 µM in assay [10].
Consider `COc1cc2c(c(OC)c1OC)-c1ccc(O)c(=O)cc1[C@@H](N)CC2` [Trimethylcolchicinic acid], for which the “lowest phenotypically active concentration” value in [1], in assay [2] and in [4] was 9 µM in each case.
As to `COc1ccc2c(c[n+](C)c3c4cc5c(cc4ccc23)OCO5)c1OC` [Chelerythrine chloride], the “lowest phenotypically active concentration” value in assay [5] and in assay [9] was 9 µM throughout.
In the case of `CC(C)(N)Cc1ccccc1` [phentermine], the “lowest phenotypically active concentration” value in [1], in assay [3] and in [8] was 9 µM throughout.
On to `O=c1[nH]c2ccccc2n1C1CCN(CCCC(c2ccc(F)cc2)c2ccc(F)cc2)CC1` [pimozide], for which the “lowest phenotypically active concentration” value in [2] and in [3] was 3 µM throughout.
Turning to `CC[C@@H](C(=O)[C@@H](C)[C@@H](O)[C@H](C)[C@@H]1O[C@@H]([C@@H](CC)C(=O)O)CC[C@@H]1C)[C@H]1O[C@]2(C=C[C@@H](O)[C@]3(CC[C@@](C)([C@H]4CC[C@](O)(CC)[C@H](C)O4)O3)O2)[C@H](C)C[C@@H]1C` [Salinomycin Sodium], the “lowest phenotypically active concentration” value in [1] is 1 µM; in assay [2], not above 0.3 µM; in assay [3], 1 µM; in assay [4], 1 µM; in [5], 1 µM; in assay [6] it was not above 0.3 µM. In addition, the “lowest phenotypically active concentration” value in assay [7], in assay [8], in assay [9] and in assay [10] was not above 0.3 µM throughout.
For `C[C@@H]1CC[C@H]2[C@@H](C)C(=O)O[C@@H]3O[C@@]4(C)CC[C@@H]1[C@]32OO4` [Artemisinin], the “lowest phenotypically active concentration” value in assay [2] was not above 0.3 µM; in assay [3], 3 µM; in assay [5], 1 µM; in assay [6], not above 0.3 µM; in assay [7], not above 0.3 µM; in assay [8], not above 0.3 µM. Moreover, the results for the “lowest phenotypically active concentration” value in [9] and in assay [10] were 1 µM and not above 0.3 µM, respectively.
For the molecule `C/C=C(/C)C(=O)O[C@H]1C(C)=C2[C@H]([C@@H]1OC(=O)CCCCCCC)[C@@](C)(OC(C)=O)C[C@H](OC(=O)CCC)[C@@]1(O)[C@H]2OC(=O)[C@@]1(C)O` [Thapsigargin], the “lowest phenotypically active concentration” value in assay [1], in assay [2], in assay [3], in assay [4], in assay [5] and in [6] was not above 0.3 µM throughout. Further, the “lowest phenotypically active concentration” value in assay [7], in [8], in [9] and in assay [10] was not above 0.3 µM throughout.
On to `CC[C@@H]1C=CC=CC[C@H](C)[C@@H](O)[C@](C)(O)C(=O)[C@H](C)[C@@H](O)[C@H](C)C(=O)[C@H](C)[C@@H](O)[C@H](C)C=CC(=O)O[C@H]2[C@@H](C)[C@@H](CC1)O[C@@]1(CC[C@@H](C)[C@@H](C[C@H](C)O)O1)[C@@H]2C` [Oligomycin A], for which the “lowest phenotypically active concentration” value in assay [1] is not above 0.3 µM; in [2], not above 0.3 µM; in assay [3], not above 0.3 µM; in [4], not above 0.3 µM; in assay [5] it was not above 0.3 µM; in assay [7] it was 1 µM.
As to `CC(C)(C)c1cc(C=C(C#N)C#N)cc(C(C)(C)C)c1O` [Malonoben], the “lowest phenotypically active concentration” value in assay [1], in [2], in [3], in assay [4], in assay [5] and in [6] was 1 µM throughout. For the same molecule, the “lowest phenotypically active concentration” value in assay [7], in assay [8], in assay [9] and in [10] was 1 µM in each case.
